Drawing on PubChem BioAssay (NCI), this text covers growth for 14 compounds.

Compounds without any hit were thinned out: in the full panel of roughly 83,000, 20% have a hit.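 Growth was measured after 48 h exposure to one concentration of compound in 96-well plates. Values under 10 count as active.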 Values without a mark were called inactive. The source made the active and inactive calls.

Some test systems named below: SR leukemia; RPMI-8226 leukemia; OVCAR-8 ovarian; OVCAR-5 ovarian; OVCAR-4 ovarian; SK-OV-3 ovarian; IGROV1 ovarian; OVCAR-3 ovarian; HS 578T breast; NCI/ADR-RES ovarian.
Assay in all cases: NCI-60 one-dose screen, 48 h (100 = growth as untreated, 0 = no growth, -100 = all killed)
Common to all, as to details: 10 µM unless noted

Consider `CO[C@H](C(=O)[C@@H](O)[C@@H](C)O)[C@@H]1Cc2cc3cc(O[C@H]4C[C@@H](O[C@H]5C[C@@H](O)[C@H](O)C(C)O5)[C@H](O)C(C)O4)c(C)c(O)c3c(O)c2C(=O)[C@H]1O[C@H]1C[C@@H](O[C@H]2C[C@@H](O[C@H]3C[C@@H](OC)[C@H](O)C(C)O3)[C@@H](O)C(C)O2)C(O)(O)C(C)O1` (stereo not given in full), for which the growth in the assay with SR leukemia is 13.5%; in the assay on RPMI-8226 leukemia, 9.26% (active); in the assay on OVCAR-8 ovarian it was 9.53% (active); in the assay with OVCAR-5 ovarian it was 14.5%; in the assay with OVCAR-4 ovarian it was 21.7%; with SK-OV-3 ovarian, 14.6%. For the same compound, the growth in the assay with IGROV1 ovarian is 22.3%; with OVCAR-3 ovarian, 9.32% (active); in the assay with HS 578T breast it was 25.3%; in the assay on NCI/ADR-RES ovarian, 87.3%.

`CCCNc1nc2ccccc2c2c(=O)c3cccc(Cl)c3sc12`: the growth in the assay on SR leukemia was 82.7%; in the assay on RPMI-8226 leukemia it was 103%; in the assay on OVCAR-8 ovarian, 95.4%; in the assay on OVCAR-5 ovarian, 96.5%; in the assay on OVCAR-4 ovarian, 81.9%; with SK-OV-3 ovarian, 88.4%. Besides, the growth in the assay on IGROV1 ovarian was 70.1%; in the assay on OVCAR-3 ovarian, 111%; in the assay on HS 578T breast it was 114%; in the assay with NCI/ADR-RES ovarian, 101%.

As for `COc1cc(C(=O)C(=O)c2cc(OC)c(O)c(OC)c2)cc(OC)c1O`, the growth with SR leukemia was 103%; with RPMI-8226 leukemia it was 91.3%; in the assay with OVCAR-8 ovarian it was 102%; in the assay with OVCAR-5 ovarian, 97%; in the assay with OVCAR-4 ovarian, 101%; in the assay on SK-OV-3 ovarian, 103%. Besides, the growth in the assay with IGROV1 ovarian was 117%; with OVCAR-3 ovarian, 103%; in the assay with HS 578T breast, 110%; in the assay with NCI/ADR-RES ovarian, 101%.

`O=C(N/N=C/c1ccc(Cl)cc1Cl)c1ccc2nc(-c3ccc(Cl)cc3)[nH]c2c1`: the growth with SR leukemia was -24.2% (active); with RPMI-8226 leukemia, 2.83% (active); with OVCAR-8 ovarian, 14.2%; in the assay with OVCAR-5 ovarian, 23.7%; in the assay on OVCAR-4 ovarian, -17.9% (active); with SK-OV-3 ovarian, 49.8%. In addition, the growth is -27.4% (active) with IGROV1 ovarian, -52.9% (active) in the assay with OVCAR-3 ovarian, 33% with HS 578T breast and 41.2% with NCI/ADR-RES ovarian.

Regarding `COc1cc2nc(Nc3cccc(F)c3)nc(Nc3cc(C)[nH]n3)c2cc1OC`, the growth with SR leukemia was -9.83% [20 µM] (active); in the assay on RPMI-8226 leukemia, -41.7% [20 µM] (active); in the assay on OVCAR-8 ovarian, -42.5% [20 µM] (active); in the assay with OVCAR-5 ovarian it was -100% [20 µM] (active); with OVCAR-4 ovarian it was -88.2% [20 µM] (active); with SK-OV-3 ovarian, -90% [20 µM] (active). The growth was -96.1% [20 µM] (active) in the assay on IGROV1 ovarian, -80.2% [20 µM] (active) in the assay with OVCAR-3 ovarian, -59.3% [20 µM] (active) with HS 578T breast and -57.8% [20 µM] (active) in the assay with NCI/ADR-RES ovarian.

Consider `COc1cccc(/C=C/C(=O)c2cc3c(N)c(C(=O)Nc4cccc(Cl)c4C)sc3nc2C)c1`, for which the growth with SR leukemia is 7.93% (active); in the assay with RPMI-8226 leukemia, -32.6% (active); in the assay on OVCAR-8 ovarian, -33.4% (active); in the assay on OVCAR-5 ovarian, 7.92% (active); in the assay with OVCAR-4 ovarian, 38.1%; in the assay with SK-OV-3 ovarian it was 14.7%. In addition, the growth in the assay with IGROV1 ovarian is -18.7% (active); with OVCAR-3 ovarian, -60.5% (active); in the assay on HS 578T breast, 4.67% (active); in the assay on NCI/ADR-RES ovarian, -3.64% (active).

Consider `COc1cc(-c2nc3ccc(C)cc3[nH]2)ccc1OCC(=O)N=Nc1c(O)[nH]c2ccc(Cl)cc12`, for which the growth was -32.8% (active) in the assay on SR leukemia; -36.6% (active) in the assay with RPMI-8226 leukemia; -34.7% (active) with OVCAR-8 ovarian; 11.1% with OVCAR-5 ovarian; -8% (active) with OVCAR-4 ovarian; 32% in the assay on SK-OV-3 ovarian. Also, the growth is 4.74% (active) with IGROV1 ovarian, -70.2% (active) in the assay on OVCAR-3 ovarian, -22.3% (active) in the assay on HS 578T breast and 83.4% in the assay on NCI/ADR-RES ovarian.

For the compound `CN1CCN(C(=O)c2cc(-c3ccc4ncnc(N5CCc6cc(F)c(Cl)cc65)c4c3)cnc2N)CC1`, the growth with SR leukemia was 14.7%; in the assay with RPMI-8226 leukemia, -25.7% (active); with OVCAR-8 ovarian, 10.3%; in the assay with OVCAR-5 ovarian, 9.22% (active); in the assay with OVCAR-4 ovarian, -12.7% (active); in the assay on SK-OV-3 ovarian it was 10.9%. Moreover, the growth in the assay with IGROV1 ovarian is -33.4% (active); with OVCAR-3 ovarian it was -42.8% (active); in the assay with HS 578T breast, -17.2% (active); in the assay on NCI/ADR-RES ovarian, 8.74% (active).

`O=C(Cn1nnc2ccccc21)Nc1ccc(-c2nc3ccccc3s2)cc1`: the growth was 40.2% in the assay on SR leukemia; 85.3% with RPMI-8226 leukemia; 98.5% with OVCAR-8 ovarian; 104% in the assay with OVCAR-5 ovarian; 72.2% in the assay on OVCAR-4 ovarian; 104% in the assay with SK-OV-3 ovarian. Besides, the growth was 97.5% in the assay with IGROV1 ovarian, 90.4% in the assay on OVCAR-3 ovarian, 112% in the assay with HS 578T breast and 96.2% with NCI/ADR-RES ovarian.

Turning to `CCCCCCCC/C=C\CCCCCCCCOc1ccccc1CC(=O)NCC[N+]1(C)CCCCC1`, the growth in the assay on SR leukemia was -5.14% (active); in the assay on RPMI-8226 leukemia, 19.7%; in the assay with OVCAR-8 ovarian, 60.5%; in the assay on OVCAR-5 ovarian, 66.2%; with OVCAR-4 ovarian, 34.1%; in the assay on SK-OV-3 ovarian, 85.2%. For the same compound, the growth in the assay with IGROV1 ovarian is 16.5%; in the assay on OVCAR-3 ovarian, 41.3%; with HS 578T breast, 77.2%; with NCI/ADR-RES ovarian, 99.3%.

As for `O=C(CBr)CN1C(=O)c2ccccc2C1=O`, the growth is 98.9% with SR leukemia; 112% in the assay with RPMI-8226 leukemia; 103% in the assay on OVCAR-8 ovarian; 97.4% with OVCAR-5 ovarian; 103% in the assay on OVCAR-4 ovarian; 99.7% with SK-OV-3 ovarian. Moreover, the growth was 103% in the assay with IGROV1 ovarian, 102% with OVCAR-3 ovarian, 105% in the assay on HS 578T breast and 105% with NCI/ADR-RES ovarian.

For `O=C(CCC(=O)c1nc2ncccc2[nH]1)NN1C(=O)CSC1c1ccc(Cl)cc1` (stereo not given), the growth is 55.9% with SR leukemia; 87.1% with RPMI-8226 leukemia; 101% with OVCAR-8 ovarian; 106% in the assay on OVCAR-5 ovarian; 94.1% with OVCAR-4 ovarian; 100% in the assay with SK-OV-3 ovarian. The growth in the assay on IGROV1 ovarian is 86.7%; in the assay with OVCAR-3 ovarian it was 98.7%; in the assay on HS 578T breast it was 101%; with NCI/ADR-RES ovarian, 100%.

In the case of `CC1=CCC[C@@H]2C1(C)CC[C@H](C)[C@@]2(C)CC1=CC(=O)C(SC(C)(C)C)=CC1=O` (stereo not given in full), the growth is 74% in the assay with SR leukemia; 64.7% in the assay on RPMI-8226 leukemia; 91.8% in the assay on OVCAR-8 ovarian; 68% in the assay on OVCAR-5 ovarian; 88.5% with OVCAR-4 ovarian; 106% in the assay on SK-OV-3 ovarian. The growth was 99.4% in the assay with IGROV1 ovarian, 84.9% in the assay on OVCAR-3 ovarian, 85% in the assay on HS 578T breast and 84.8% with NCI/ADR-RES ovarian.

With `Cn1c(=O)c2c(nc(NC3=NS(=O)(=O)c4ccccc43)n2Cc2ccccc2)n(C)c1=O`, the growth was 108% with SR leukemia; 103% in the assay with RPMI-8226 leukemia; 99.5% in the assay on OVCAR-8 ovarian; 99.6% in the assay with OVCAR-5 ovarian; 103% in the assay with OVCAR-4 ovarian; 97.5% with SK-OV-3 ovarian. Also, the growth in the assay with IGROV1 ovarian was 95.5%; in the assay on OVCAR-3 ovarian, 110%; with HS 578T breast it was 96.5%; in the assay with NCI/ADR-RES ovarian it was 103%.
